In PubChem BioAssay (EPA / NIEHS):
Activity calls are given as the source filed them. Rule for the calls: active = hit-call score of the fitted dose curve at least 0.9, where 1 is the maximum; inactive = score below 0.9.

Key:
Conditions in all cases: mRNA level, 48 h; actives raise or lower the signal
[1] = read-out: Bcl-2 (BAX) gene, BAX (gene 581); test: LTEA_HepaRG_BAX: Life Technologies and Expression Analysis (LTEA) Assay for Bcl-2 (BAX) gene using HepaRG (AID 2283470)
Summary of the method: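 Cells were thawed, plated for 48 h, moved to serum-free induction medium and dosed for 48 h (highest concentration 100 uM, half-log steps, 0.5% DMSO). Total RNA was then analysed for BAX expression by qRT-PCR.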

[2] = read-out: adenosine kinase (ADK) gene, ADK (gene 132); test: LTEA_HepaRG_ADK: Life Technologies and Expression Analysis (LTEA) Assay for adenosine kinase (ADK) gene using HepaRG (AID 2283471)
Summary of the method: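 Following 48 h exposure of HepaRG cells in 0.5% DMSO (top concentration 100 uM, duplicate wells), ADK mRNA induction or suppression was measured by qRT-PCR, normalised to ACTB/GAPDH/POLR2A, and fitted bidirectionally relative to vehicle.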

[3] = read-out: Alpha-fetoprotein (AFP) gene, AFP (gene 174); test: LTEA_HepaRG_AFP: Life Technologies and Expression Analysis (LTEA) Assay for Alpha-fetoprotein (AFP) gene using HepaRG (AID 2283472)
Summary of the method: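 Chemicals were tested on differentiated HepaRG cells for 48 hours at eight concentrations up to 100 uM, with 0.5% DMSO as vehicle. AFP expression was then quantified by qRT-PCR and analyzed for gain or loss relative to DMSO.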

[4] = read-out: BCL2L11 (gene 10018); test: LTEA_HepaRG_BCL2L11: Life Technologies and Expression Analysis (LTEA) Assay for Bcl-2 (BCL2L11) gene using HepaRG (AID 2283473)
Summary of the method: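 Differentiated human HepaRG cells in serum-free induction medium were exposed in duplicate for 48 h to eight concentrations (top 100 uM, half-log steps, 0.5% DMSO). BCL2L11 mRNA was quantified by TaqMan qRT-PCR, normalized to ACTB/GAPDH/POLR2A, bidirectional fit versus DMSO.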

[5] = read-out: Bcl-2 (BID) gene, BID (gene 637); test: LTEA_HepaRG_BID: Life Technologies and Expression Analysis (LTEA) Assay for Bcl-2 (BID) gene using HepaRG (AID 2283476)
Summary of the method: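 Cells are plated, cultured 48 h, switched to serum-free induction medium, then dosed 48 h (100 uM top, half-log steps, 0.5% DMSO). RNA is isolated and BID expression read by qRT-PCR.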

[6] = read-out: Caspase-3 (Homo sapiens) (UniProt P42574); test: LTEA_HepaRG_CASP3: Life Technologies and Expression Analysis (LTEA) Assay for cysteine-aspartic acid protease (CASP3) using HepaRG (AID 2283477)
Summary of the method: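 Differentiated human HepaRG cells in serum-free induction medium were exposed 48 h to 8-point half-log concentrations from 100 uM (0.5% DMSO vehicle). CASP3 mRNA was measured by qRT-PCR, normalised to ACTB, GAPDH and POLR2A, with bidirectional fitting against DMSO.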

[7] = read-out: Cytochrome P450 (CYP24A1), CYP24A1 (gene 1591); test: LTEA_HepaRG_CYP24A1: Life Technologies and Expression Analysis (LTEA) Assay for Cytochrome P450 (CYP24A1) using HepaRG (AID 2283478)
Summary of the method: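 Differentiated HepaRG cells, pre-cultured 48 h, were exposed in duplicate for 48 h in serum-free induction medium to 8 half-log concentrations (top 100 uM, 0.5% DMSO). CYP24A1 mRNA was quantified by TaqMan qRT-PCR, normalized to ACTB/GAPDH/POLR2A, fitted bidirectionally versus DMSO.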

[8] = read-out: Cytochrome P450 (CYP1A2), CYP1A2 (gene 1544); test: LTEA_HepaRG_CYP1A2: Life Technologies and Expression Analysis (LTEA) Assay for Cytochrome P450 (CYP1A2) using HepaRG (AID 2283479)
Summary of the method: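 Differentiated human HepaRG cells in serum-free induction medium were exposed in duplicate for 48 h to 8-point half-log concentrations up to 100 uM in 0.5% DMSO. CYP1A2 mRNA measured by qRT-PCR, normalized to ACTB, GAPDH, POLR2A; bidirectional fit vs DMSO.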

[9] = read-out: cysteine-aspartic acid protease (CASP8), CASP8 (gene 841); test: LTEA_HepaRG_CASP8: Life Technologies and Expression Analysis (LTEA) Assay for cysteine-aspartic acid protease (CASP8) using HepaRG (AID 2283480)
Summary of the method: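 Concentration-response in duplicate up to 100 uM (half-log steps, 0.5% DMSO) on differentiated HepaRG cultures for 48 h. Expression change of CASP8 mRNA is determined by TaqMan qRT-PCR with housekeeping-gene normalization.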

[10] = read-out: Cytochrome P450 (CYP2B6), CYP2B6 (gene 1555); test: LTEA_HepaRG_CYP2B6: Life Technologies and Expression Analysis (LTEA) Assay for Cytochrome P450 (CYP2B6) using HepaRG (AID 2283481)
Summary of the method: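 Differentiated HepaRG cells, serum-free induction medium, exposed 48 h in duplicate to 8-point half-log concentrations from 100 uM in 0.5% DMSO. CYP2B6 mRNA by qRT-PCR, normalized to ACTB, GAPDH, POLR2A; bidirectional fit versus DMSO.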

[11] = read-out: Cytochrome P450 2C19 (Homo sapiens) (UniProt P33261); test: LTEA_HepaRG_CYP2C19: Life Technologies and Expression Analysis (LTEA) Assay for CYP2C19 using HepaRG (AID 2283482)
Summary of the method: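 Differentiated human HepaRG cells were exposed for 48 h in serum-free induction medium to 8 concentrations (top 100 uM, half-log steps, 0.5% DMSO). CYP2C19 mRNA was measured by qRT-PCR, normalized to ACTB/GAPDH/POLR2A, and fitted bidirectionally against DMSO.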

[12] = read-out: CYP2C8 (gene 1558); test: LTEA_HepaRG_CYP2C8: Life Technologies and Expression Analysis (LTEA) Assay for CYP2C8 using HepaRG (AID 2283483)
Summary of the method: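 This is a transcriptional endpoint in HepaRG cultures: 48 h exposure, highest concentration 100 uM. CYP2C8 mRNA is quantified by TaqMan qRT-PCR.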

[13] = read-out: CYP2C9 (gene 1559); test: LTEA_HepaRG_CYP2C9: Life Technologies and Expression Analysis (LTEA) Assay for CYP2C9 using HepaRG (AID 2283484)
Summary of the method: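 Eight-point concentration-response (highest 100 uM, half-log dilutions) in HepaRG cells for 48 h; CYP2C9 expression by qRT-PCR normalized to ACTB, GAPDH, POLR2A. Bidirectional fit, DMSO baseline.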

[14] = read-out: CYP2E1 (gene 1571); test: LTEA_HepaRG_CYP2E1: Life Technologies and Expression Analysis (LTEA) Assay for CYP2E1 using HepaRG (AID 2283485)
Summary of the method: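 Readout is qRT-PCR of CYP2E1 mRNA, normalized to three housekeeping genes and fitted bidirectionally against 0.5% DMSO. HepaRG cells were dosed 48 h at eight concentrations, highest 100 uM with half-log dilutions.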

[15] = read-out: CYP4A11 (gene 1579); test: LTEA_HepaRG_CYP4A11: Life Technologies and Expression Analysis (LTEA) Assay for CYP4A11 using HepaRG (AID 2283486)
Summary of the method: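 Differentiated HepaRG cells, serum-free induction medium, exposed 48 h in duplicate to 8-point half-log series from 100 uM in 0.5% DMSO. CYP4A11 mRNA measured by qRT-PCR, normalized to ACTB, GAPDH, POLR2A; bidirectional fit versus DMSO.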

[16] = read-out: Cytochrome P450 3A4 (Homo sapiens) (UniProt P08684); test: LTEA_HepaRG_CYP3A4: Life Technologies and Expression Analysis (LTEA) Assay for CYP3A4 using HepaRG (AID 2283487)
Summary of the method: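 In a human hepatic line (HepaRG), duplicate wells were treated 48 h with up to 100 uM chemical in half-log dilutions. Endpoint: CYP3A4 mRNA induction or loss relative to 0.5% DMSO vehicle, by qRT-PCR.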

[17] = read-out: DNA damage-inducible transcript 3 (DDIT3), DDIT3 (gene 1649); test: LTEA_HepaRG_DDIT3: Life Technologies and Expression Analysis (LTEA) Assay for DNA damage-inducible transcript 3 (DDIT3) using HepaRG (AID 2283488)
Summary of the method: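 Cells are human HepaRG liver cells treated for 48 h with eight half-log concentrations up to 100 uM in 0.5% DMSO. Transcript levels come from qRT-PCR normalized to three housekeeping genes, with activity fitted in both directions relative to vehicle.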

[18] = read-out: Pro-epidermal growth factor (Homo sapiens) (UniProt P01133); test: LTEA_HepaRG_EGF: Life Technologies and Expression Analysis (LTEA) Assay for Epidermal growth factor (EGF) using HepaRG (AID 2283489)
Summary of the method: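 Differentiated human HepaRG cells, plated 48 h then switched to serum-free induction medium, were exposed for 48 h to test chemicals (8-point half-log series, top 100 uM, 0.5% DMSO). EGF mRNA was quantified by qRT-PCR, normalized to ACTB, GAPDH, POLR2A.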

[19] = read-out: Apoptosis regulator Bcl-2 (Homo sapiens) (UniProt P10415); test: LTEA_HepaRG_BCL2: Life Technologies and Expression Analysis (LTEA) Assay for Bcl-2 gene using HepaRG (AID 2283475)
Summary of the method: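 Plated human HepaRG cells are exposed to test chemicals for 48 h across eight concentrations from 100 uM downward in half-log steps (0.5% DMSO). BCL2 expression is then measured by qRT-PCR with housekeeping normalisation and fitted bidirectionally against vehicle.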

Measured: AC50

Sequence of Cytochrome P450 3A4 (Homo sapiens) (P08684 whole entry, looked up): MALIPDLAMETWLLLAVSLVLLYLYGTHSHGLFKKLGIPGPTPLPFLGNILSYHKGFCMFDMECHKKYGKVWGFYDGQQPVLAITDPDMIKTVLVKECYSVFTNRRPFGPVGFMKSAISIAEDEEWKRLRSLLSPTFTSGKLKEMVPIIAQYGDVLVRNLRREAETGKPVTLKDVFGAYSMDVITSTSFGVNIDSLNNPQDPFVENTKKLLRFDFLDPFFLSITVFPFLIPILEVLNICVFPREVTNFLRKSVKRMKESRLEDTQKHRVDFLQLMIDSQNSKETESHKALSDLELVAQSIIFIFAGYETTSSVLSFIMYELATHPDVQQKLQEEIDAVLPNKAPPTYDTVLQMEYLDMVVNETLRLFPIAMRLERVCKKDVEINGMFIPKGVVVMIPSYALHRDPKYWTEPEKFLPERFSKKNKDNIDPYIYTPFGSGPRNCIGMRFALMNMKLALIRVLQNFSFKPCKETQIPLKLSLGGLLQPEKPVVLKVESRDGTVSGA
Sequence of Apoptosis regulator Bcl-2 (Homo sapiens) (P10415 whole entry, looked up): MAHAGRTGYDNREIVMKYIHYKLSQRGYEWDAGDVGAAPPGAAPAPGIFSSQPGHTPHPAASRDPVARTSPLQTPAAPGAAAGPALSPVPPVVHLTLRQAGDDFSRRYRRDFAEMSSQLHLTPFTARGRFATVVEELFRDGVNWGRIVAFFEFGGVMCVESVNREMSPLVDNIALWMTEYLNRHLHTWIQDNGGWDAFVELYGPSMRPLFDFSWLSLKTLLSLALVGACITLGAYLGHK
Sequence of Caspase-3 (Homo sapiens) (P42574 whole entry, looked up): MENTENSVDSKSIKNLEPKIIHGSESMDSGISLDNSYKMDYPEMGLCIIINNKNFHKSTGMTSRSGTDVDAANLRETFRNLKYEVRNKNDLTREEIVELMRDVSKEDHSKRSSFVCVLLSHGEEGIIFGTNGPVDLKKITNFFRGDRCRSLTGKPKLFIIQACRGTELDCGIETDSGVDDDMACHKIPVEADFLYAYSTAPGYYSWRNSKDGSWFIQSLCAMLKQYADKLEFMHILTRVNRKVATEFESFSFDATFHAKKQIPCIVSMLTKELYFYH
Sequence of Cytochrome P450 2C19 (Homo sapiens) (P33261 whole entry, looked up): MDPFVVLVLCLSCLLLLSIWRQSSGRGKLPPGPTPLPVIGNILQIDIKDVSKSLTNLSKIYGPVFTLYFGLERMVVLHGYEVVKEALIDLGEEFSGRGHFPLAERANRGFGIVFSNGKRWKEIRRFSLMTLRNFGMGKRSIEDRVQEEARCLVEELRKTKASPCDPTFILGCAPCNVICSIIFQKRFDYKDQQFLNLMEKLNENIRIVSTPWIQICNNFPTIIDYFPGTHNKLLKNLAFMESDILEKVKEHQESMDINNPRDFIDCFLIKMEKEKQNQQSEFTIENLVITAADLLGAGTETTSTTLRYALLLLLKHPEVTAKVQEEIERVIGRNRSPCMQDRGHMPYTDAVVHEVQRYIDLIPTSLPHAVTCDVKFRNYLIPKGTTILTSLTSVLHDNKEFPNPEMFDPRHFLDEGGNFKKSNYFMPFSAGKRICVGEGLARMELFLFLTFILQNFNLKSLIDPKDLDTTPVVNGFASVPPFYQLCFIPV

COC(=O)NC(=S)Nc1ccccc1NC(=S)NC(=O)OC
active: [8] 39 µM | [10] 9.55 µM | [11] 13.7 µM | [14] 26.8 µM | [16] 6.29 µM
not listed: [19]
inactive: all other assays above

CC1(C)C(C(=O)OC(C#N)c2cccc(Oc3ccccc3)c2)C1(C)C (configuration not stated)
active: [8] 39.6 µM | [10] 67.6 µM | [11] 50 µM | [14] 9.92 µM | [15] 50 µM | [16] 50 µM
not listed: [12]
inactive: all other assays above

CNC(=O)Oc1cccc2ccccc12
active: [7] 0.0808 µM | [10] 25.6 µM
not listed: [12]
inactive: all other assays above

Cc1nc(N(C)C)nc(OC(=O)N(C)C)c1C
active: [7] 92.4 µM | [10] 8.42 µM | [11] 19.7 µM | [16] 40.7 µM
not listed: [12]
inactive: all other assays above

Cc1cnc(C2=NC(C)(C(C)C)C(=O)N2)c(C(=O)O)c1 (configuration not stated)
inactive: all assays above

CCSC(=O)N1CCCCCC1
active: [10] 2.93 µM | [16] 30 µM
not listed: [12]
inactive: all other assays above

Cc1cc(C)nc(Nc2ccccc2)n1
active: [8] 88.8 µM | [10] 6.39 µM | [15] 50 µM
not listed: [12] | [19]
inactive: all other assays above

COc1ccc(-c2ccccc2)cc1NNC(=O)OC(C)C
active: [8] 74.5 µM
not listed: [12] | [19]
inactive: all other assays above

COCc1cnc(C2=NC(C)(C(C)C)C(=O)N2)c(C(=O)O)c1 (configuration not stated)
not listed: [12] | [19]
inactive: all other assays above

CNC(=O)N(C)c1nnc(C(C)(C)C)s1
active: [8] 50 µM | [10] 31.6 µM
not listed: [12] | [14] | [19]
inactive: all other assays above

CC(C)C1(C)N=C(c2ncccc2C(=O)O)NC1=O (configuration not stated)
not listed: [12] | [19]
inactive: all other assays above

Nc1cnn(-c2ccccc2)c(=O)c1Cl
active: [8] 80.6 µM | [10] 17.1 µM | [14] 9.92 µM | [16] 17.6 µM
not listed: [12]
inactive: all other assays above

CCCN(CC)CC1COC2(CCC(C(C)(C)C)CC2)O1 (configuration not stated)
active: [10] 50 µM
not listed: [12]
inactive: all other assays above

C=C(C)CN(CC)c1c([N+](=O)[O-])cc(C(F)(F)F)cc1[N+](=O)[O-]
active: [8] 33 µM | [10] 23.6 µM | [11] 50 µM | [14] 87.9 µM | [16] 50 µM
not listed: [19]
inactive: all other assays above
